Source: PubChem (National Center for Advancing Translational Sciences (NCATS))
Pf growth 96h = Primary qHTS for delayed death inhibitors of the malarial parasite plastid, 96 hour incubation; AID 504834, 2011; 320,000 compounds, 6.9% hits; Potency, µM (highest dose often 28.7 µM), for inactives: at the top dose activity change, negative = inhibition, most hits filed as inhibitors; P. falciparum luciferase reporter growth, 96 h; note: potency is the fitted concentration of half-maximal effect; % is set by controls: 0 for no effect and ±100 for the full control effect
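96 h incubation, 37 C, 5% CO2, of luciferase-reporter P. falciparum-infected RBCs (2% hematocrit, 0.05% parasitemia final) with test compounds; endpoint luminescence.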
CHX counter = Cycloheximide Counterscreen for Small Molecule Inhibitors of Shiga Toxin. 300,000 compounds, 12% hits. AID 2314, 2010. cell reporter, cycloheximide protein synthesis inhibition counterscreen. max response, %; in the data active = max response mostly above about 13%, no sharp cut-off; inactive = mostly below about 14%; note: read at 38.3 µM for the half of the compounds with a filed dose; 0% is about no effect
Pf growth 48h = Primary qHTS for delayed death inhibitors of the malarial parasite plastid, 48 hour incubation. Potency, µM (top dose mostly 28.7 µM), for the others: at the top dose activity change, negative = inhibition, hits mostly inhibitors. P. falciparum luciferase growth in erythrocytes, 48 h. 310,000 compounds, 5.9% hits. AID 504832, 2011; note: potency is the fitted concentration of half-maximal effect; % is set by controls: 0 for no effect and ±100 for the full control effect
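Growth was read as firefly luciferase luminescence after a 48 h, 37 C, 5% CO2 exposure of compounds to reporter-bearing P. falciparum cultures (0.1% parasitemia, 2% hematocrit final) in Albumax-supplemented RPMI 1640.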
MARV entry inh = qHTS for inhibitors of binding or entry into cells for Marburg Virus; Potency, µM (highest dose often 37.8 µM), for the others: at the highest dose activity change, negative = inhibition, usual class: inhibitors; 300,000 compounds, 1.8% hits; Marburg virus pseudotyped entry inhibition, cell reporter; calls by dose curve; tested in HEK293 cells; note: potency is the fitted concentration of half-maximal effect; % is set by controls: 0 for no effect and ±100 for the full control effect
Lassa entry inh = qHTS for Inhibitors of binding or entry into cells for Lassa Virus | Lassa virus pseudotype entry inhibition, cell reporter | Potency, µM (titrated, usually from 37.9 µM), for the others: at the top dose activity change, negative = inhibition, most hits filed as inhibitors | 300,000 compounds, 1.2% hits | AID 540256, 2011; calls by dose curve; tested in HEK293 cells; note: potency is the fitted concentration of half-maximal effect; % is set by controls: 0 for no effect and ±100 for the full control effect; nearly all actives have a fitted effect of over 50% in size
Shiga inhibitor = A qHTS for Small Molecule Inhibitors of Shiga Toxin; inhibition, % at 38.7 µM; 290,000 compounds, 9.2% hits; Vero cells, Shiga toxin protein synthesis inhibition reporter; in the data active = inhibition mostly above about 28%, no sharp cut-off; inactive = mostly below about 43%; note: 0% is about no effect
Numbers without * were called inactive; ? = inconclusive; / = not tested or not shown; ! = not confirmed by another sample; [ ] = dose if it differs, or a comment. This is a sample that favours compounds with a hit; in the whole collection about 19% have one here. Unless noted, calls come from the whole dose curve; as a rule, active = well fitted inhibition curve with a large enough effect; inconclusive = small, poorly fitted or top-dose-only effect, or another doubt; inactive = no such curve, though single readings can be large or run the other way.

SMILES	Pf growth 96h	CHX counter	Pf growth 48h	MARV entry inh	Lassa entry inh	Shiga inhibitor
C=CCOc1ccc(/C=C2\SC(=S)N(N3CCOCC3)C2=O)cc1	11%	-1	13%	0%[46.1 µM]	-2%	-9
O=C(NC1=NCCS1)c1cccc2ccccc12	165%	26*	81%	?	0%	41
CC(C)CC(NC(=O)c1ccc(Cl)cc1Cl)C(=O)O (stereo not given)	/	-4	1%	30%	?	-24
CCN(CC)CC(O)COC(c1ccccc1)c1ccccc1 (stereo not given)	?	-2	?	/	/	-3
Cc1cc(NC(=O)COc2cccc(C)c2C)no1	2%	28*	65%	/	/	60*
C=CCn1c(SCC(=O)Nc2ccc3c(c2)OCCO3)nnc1-c1ccccn1	0%	-2	9%	6%	23%	27
O=C(CSc1nnc2ccccn12)Nc1ccc2c(c1)OCCO2	44%	26*	322%	2%[46.1 µM]	4%	130*
Nc1nnc(SCC(=O)NC2CCCCC2)n1-c1ccccc1	8.3µM*	8	14%	?	1%	-7
Cc1cc(=O)n2nc(N3CCC(C(=O)NCc4ccccc4Cl)CC3)sc2n1	12µM*	8	?	28%[46.1 µM]	-9%[46.1 µM]	-4
COc1ccc2ccccc2c1CNCc1ccc(C)cc1	?	-2	?	10µM*	-6%[46.1 µM]	-13
CCCCN(C(=O)c1cccc(-n2cnnn2)c1)c1c(N)n(CC(C)C)c(=O)[nH]c1=O	-14%	/	?	/	/	/
CCCn1c(C)cc(/C=C(\C#N)C(=O)OCC(=O)NC(=O)NCC)c1C	/	6	1%	-15%	-24%	18
O=C(CSc1nc2nn(-c3ccccc3)c(=O)c-2c2n1CCCCC2)c1ccc(O)c(O)c1	?	/	9.3µM*	?	?	/
COc1ccccc1NC(=O)CSc1nnc(-c2ccccn2)n1Cc1ccco1	12µM*	-5	?	-15%	3%	13
Cc1c(NC(=O)C2CCCN2S(=O)(=O)c2cccc3nsnc23)cccc1C(=O)O (stereo not given)	9.3µM*	-3	/	0%	/	-4
O=C(/C=C/c1cccc(O)c1)c1ccc(N2CCOCC2)cc1	?	38*	122%	/	/	102*
COc1ccc(NC(=O)c2ccc3c(SCC(=O)O)c4c(nc3c2)CCC4)c(OC)c1	/	/	/	20%[46.1 µM]	-2%[46.1 µM]	/
COc1cc(C2c3c(n[nH]c3C)C(=O)N2c2ccc(Br)cc2)ccc1O (stereo not given)	-5%[5.75 µM]	15*	36%	-36%[46.1 µM]	1%	7
CC(=O)Nc1cccc(NC(=O)c2ccc(C(=O)Nc3cccc(NC(C)=O)c3)nc2)c1	?	10	-4%	-1%[46.1 µM]	10%[46.1 µM]	2
COc1cccc(CN(C)C(=O)Cc2c[nH]c3ccccc23)c1OC	15%	-5	2%	-17%[46.1 µM]	?	25
Cn1cnnc1SCc1ccccc1[N+](=O)[O-]	15%	-3	7%	6%	?	-11
O=C1C2(c3ccccc3)CN3CN(C2)CC1(c1ccccc1)C3	-1%	-1	/	14%	7%	-4
CCN1C(=O)[C@H]2[C@@H](c3ccc(Cl)cc3)N3C(=O)CN(CC4CC4)C(=O)[C@@]3(Cc3ccccc3)[C@H]2C1=O	20%	-3	1%	/	/	-8
CC(=O)C1C(=O)c2c(cccc2[N+](=O)[O-])C1=Nc1cccc(Cl)c1 (stereo not given)	?	14	1.5µM*	-27%	?	16
Cc1cc(C)c(NC(=S)N(C)C)c(C)c1	66%	-3	-7%	/	/	-3
SMILES	Pf growth 96h	CHX counter	Pf growth 48h	MARV entry inh	Lassa entry inh	Shiga inhibitor
O=C1NC(=O)/C(=C\c2ccccc2OCc2ccccc2)S1	?	6	2%	3%[46.1 µM]	9%[46.1 µM]	-15
CC1=NN(C(N)=S)C(=O)C1N=Nc1cccc2ccccc12 (stereo not given)	-5%	13	11%	/	/	25
COc1cc2c(cc1NC(=O)COC(=O)c1ccccc1)oc1ccccc12	32%	5	4%	/	/	-5
Cc1ccc(S(=O)(=O)Nc2c(C)n(C)n(-c3ccccc3)c2=O)cc1C(=O)OC(C)C(=O)N(C)c1ccccc1 (stereo not given)	15µM*	-3	-22%	-13%[46.1 µM]	/	-3
CCOc1ccc(-c2nc(=S)[nH][nH]2)cc1	18%	41*	42%	?	0%	29
O=C(Nc1ccc(S(=O)(=O)Nc2ncccn2)cc1)c1cc([N+](=O)[O-])ccc1Cl	?	1	-29%	/	/	5
COCCN(C(=O)Cc1cccs1)C(C(=O)NCc1ccc(OC)cc1)c1ccc(C)cc1 (stereo not given)	5.9µM*	-1	8.3µM*	?	?	-1
CN1CCc2c(sc(NC(=O)c3ccco3)c2C(N)=O)C1	?	17*	?	-3%	6%	-3
COc1ccc(-c2noc(CNS(=O)(=O)c3ccccc3)n2)cc1	73%	17*	30%	/	/	41
CCOC(=O)N1CCC(N2CCCC(CO)(Cc3cccc(OC)c3)C2)CC1 (stereo not given)	3.3µM*	-1	?	/	/	-18
CCOC(=O)Cc1nc(-c2cccc(C(F)(F)F)c2)no1	-21%	8	?	?	-24%[46.1 µM]	4
COc1ccccc1OCC(=O)NCc1nc(-c2ccc(Cl)cc2)no1	/	/	/	0%[46.1 µM]	14%[46.1 µM]	/
Cc1ccc(/C=C(\C#N)C(=O)Nc2c(C)cccc2C)s1	7.4µM*	-1	/	-18%	33%	-19
Cc1cc(=O)oc2cc(OCC(=O)OCC(=O)Nc3ccccc3C(C)C)ccc12	35%	0	17%	2%	2%	-3
C[C@@H]1O[C@H](O[C@@H]2C(O)[C@H](O)[C@@H](CO)O[C@H]2Oc2cc(O)c3c(=O)cc(-c4ccc(O)cc4)oc3c2)[C@H](O)[C@H](O)[C@H]1O (stereo not given in full)	/	-7	/	/	/	-13
C=CCn1c(-c2sc3nc(C)cc(C)c3c2N)n[nH]c1=S	67%	-1	19%	-7%[46.1 µM]	-6%[46.1 µM]	15
O=C(Nc1ccc2c(c1)OCO2)C1CCN(C(=O)c2ccc(Cl)cc2)CC1	59%	1	-13%	-14%[46.1 µM]	-28%[46.1 µM]	-3
C/C(CC(=O)Nc1ccccn1)=N\NC(=O)c1ccccc1	42%	30*	24%	/	/	21
CC(O)CNc1nc2ccccc2n1-c1ncnc2sc3c(c12)CCC3 (stereo not given)	4.1µM*	2	/	?	21%	1
COc1cccc(CC2(CO)CCN(S(=O)(=O)N(C)C)CC2)c1	-27%	1	14%	9%[46.1 µM]	-25%	-8
